Among the data in PubChem BioAssay are composite z-score and z-score values, retold here.

Active and inactive are the calls of the source.

Experiment [1] is described as follows: binders of probe aFSTL3 on microarray, primary screen, stem cell growth factor project, biochemical, small-molecule microarray, fluorescence 635/667 (AID 1064).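 Further: measures binding of the biotinylated anti-FSTL3 antibody to printed compounds.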 As to conditions: higher = more signal.
Experiment [2] is described as follows: binders from COS7 lysate, DM2A8 probe, primary screen, torsin A project, cell lysate, small-molecule microarray, fluorescence 635/667 (AID 1065). As to conditions: higher = more signal, COS7 lysate expressing mutant human TOR1A.
Experiment [3] is described as follows: binders of probe aFGF2 on microarray, primary screen, stem cell growth factor project, biochemical, small-molecule microarray, fluorescence 635/667 (AID 1067).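 Further: measures binding of biotinylated aFGF2 protein to printed compounds on slides; z-score merges feature fluorescence and signal-to-noise across triplicate slides.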 The note with it: higher = more signal.
A short description of experiment [4]: binders of probe aFGF10 on microarray, primary screen, stem cell growth factor project, biochemical, small-molecule microarray, fluorescence 635/667 (AID 1071).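 Further: score merges 667 nm spot intensity and signal to noise from triplicate slides.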 The note with it: higher = more signal.
Experiment [5] has as its target Neurogenic locus notch homolog protein 2 (Homo sapiens) (UniProt Q04721). The experiment is described as follows: Notch2 binders on small-molecule microarrays, primary screen, biochemical, small-molecule microarray, 635 nm fluorescence, stem cell growth factors (AID 1073). The note with it: Notch2 binding, higher = more signal.
In experiment [6] the target is Pro-neuregulin-1, membrane-bound isoform (Homo sapiens) (UniProt Q02297). The experiment is described as follows: NRG1 binders on small-molecule microarrays, primary screen, psychiatric disease protein project, biochemical, small-molecule microarray, fluorescence 635/667 (AID 1075).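 Further: score combines 667 nm spot fluorescence with signal to noise.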 The note with it: NRG1 binding, 635 nm fluorescence, higher = more signal.
Chain of Pro-neuregulin-1, membrane-bound isoform (Homo sapiens) (Q02297 whole entry, looked up, the tested form may be a part, canonical isoform): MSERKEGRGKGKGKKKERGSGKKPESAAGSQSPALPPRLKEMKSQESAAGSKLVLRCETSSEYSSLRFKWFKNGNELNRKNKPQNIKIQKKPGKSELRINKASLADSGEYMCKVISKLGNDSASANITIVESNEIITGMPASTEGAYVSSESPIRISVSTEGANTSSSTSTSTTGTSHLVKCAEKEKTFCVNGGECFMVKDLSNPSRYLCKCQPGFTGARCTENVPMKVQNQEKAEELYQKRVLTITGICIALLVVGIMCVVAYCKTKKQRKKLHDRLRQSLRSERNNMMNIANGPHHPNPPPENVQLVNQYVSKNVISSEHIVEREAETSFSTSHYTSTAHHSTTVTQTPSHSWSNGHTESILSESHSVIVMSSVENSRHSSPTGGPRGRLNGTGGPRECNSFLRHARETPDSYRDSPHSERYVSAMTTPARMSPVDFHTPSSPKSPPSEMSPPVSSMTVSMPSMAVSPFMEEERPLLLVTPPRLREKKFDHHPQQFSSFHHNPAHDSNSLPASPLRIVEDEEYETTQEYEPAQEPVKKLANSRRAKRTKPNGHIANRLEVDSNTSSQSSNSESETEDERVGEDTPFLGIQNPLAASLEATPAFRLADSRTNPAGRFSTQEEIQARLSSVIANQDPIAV
The subject of experiment [7] is Neuregulin-1 EGF-like domain. Kind of experiment: binders of neuregulin-1 EGF-like domain, primary screen, biochemical, small-molecule microarray, 635 nm fluorescence (AID 1081).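 Further: binding of the protein to compounds printed on small-molecule microarray slides.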 The note with it: small-molecule microarray binding, higher = more signal.
A short description of experiment [8]: FRG1 promoter luciferase signal modulators, primary screen, FRG1 inhibition for FSHD, cell-based, C2C12 myotubes, firefly/Renilla luciferase, luminescence (AID 1084). The note with it: higher = more signal, called active from +8 up or from −8 down.
The nature of experiment [9]: binders of probe aFST on microarray, primary screen, stem cell growth factor project, biochemical, small-molecule microarray, fluorescence 635/667 (AID 1086).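 Further: score merges 667 nm fluorescence with signal-to-noise of each printed compound spot.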 The note with it: higher = more signal.
Experiment [10] is described as follows: binders of probe aHhip on microarray, primary screen, stem cell growth factor project, biochemical, small-molecule microarray, fluorescence 635/667 (AID 1087).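 Further: score merges spot fluorescence at 667nm with spot signal to noise ratio.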 The note with it: higher = more signal.

Chain of Neurogenic locus notch homolog protein 2 (Homo sapiens) (Q04721 whole entry, looked up, canonical isoform): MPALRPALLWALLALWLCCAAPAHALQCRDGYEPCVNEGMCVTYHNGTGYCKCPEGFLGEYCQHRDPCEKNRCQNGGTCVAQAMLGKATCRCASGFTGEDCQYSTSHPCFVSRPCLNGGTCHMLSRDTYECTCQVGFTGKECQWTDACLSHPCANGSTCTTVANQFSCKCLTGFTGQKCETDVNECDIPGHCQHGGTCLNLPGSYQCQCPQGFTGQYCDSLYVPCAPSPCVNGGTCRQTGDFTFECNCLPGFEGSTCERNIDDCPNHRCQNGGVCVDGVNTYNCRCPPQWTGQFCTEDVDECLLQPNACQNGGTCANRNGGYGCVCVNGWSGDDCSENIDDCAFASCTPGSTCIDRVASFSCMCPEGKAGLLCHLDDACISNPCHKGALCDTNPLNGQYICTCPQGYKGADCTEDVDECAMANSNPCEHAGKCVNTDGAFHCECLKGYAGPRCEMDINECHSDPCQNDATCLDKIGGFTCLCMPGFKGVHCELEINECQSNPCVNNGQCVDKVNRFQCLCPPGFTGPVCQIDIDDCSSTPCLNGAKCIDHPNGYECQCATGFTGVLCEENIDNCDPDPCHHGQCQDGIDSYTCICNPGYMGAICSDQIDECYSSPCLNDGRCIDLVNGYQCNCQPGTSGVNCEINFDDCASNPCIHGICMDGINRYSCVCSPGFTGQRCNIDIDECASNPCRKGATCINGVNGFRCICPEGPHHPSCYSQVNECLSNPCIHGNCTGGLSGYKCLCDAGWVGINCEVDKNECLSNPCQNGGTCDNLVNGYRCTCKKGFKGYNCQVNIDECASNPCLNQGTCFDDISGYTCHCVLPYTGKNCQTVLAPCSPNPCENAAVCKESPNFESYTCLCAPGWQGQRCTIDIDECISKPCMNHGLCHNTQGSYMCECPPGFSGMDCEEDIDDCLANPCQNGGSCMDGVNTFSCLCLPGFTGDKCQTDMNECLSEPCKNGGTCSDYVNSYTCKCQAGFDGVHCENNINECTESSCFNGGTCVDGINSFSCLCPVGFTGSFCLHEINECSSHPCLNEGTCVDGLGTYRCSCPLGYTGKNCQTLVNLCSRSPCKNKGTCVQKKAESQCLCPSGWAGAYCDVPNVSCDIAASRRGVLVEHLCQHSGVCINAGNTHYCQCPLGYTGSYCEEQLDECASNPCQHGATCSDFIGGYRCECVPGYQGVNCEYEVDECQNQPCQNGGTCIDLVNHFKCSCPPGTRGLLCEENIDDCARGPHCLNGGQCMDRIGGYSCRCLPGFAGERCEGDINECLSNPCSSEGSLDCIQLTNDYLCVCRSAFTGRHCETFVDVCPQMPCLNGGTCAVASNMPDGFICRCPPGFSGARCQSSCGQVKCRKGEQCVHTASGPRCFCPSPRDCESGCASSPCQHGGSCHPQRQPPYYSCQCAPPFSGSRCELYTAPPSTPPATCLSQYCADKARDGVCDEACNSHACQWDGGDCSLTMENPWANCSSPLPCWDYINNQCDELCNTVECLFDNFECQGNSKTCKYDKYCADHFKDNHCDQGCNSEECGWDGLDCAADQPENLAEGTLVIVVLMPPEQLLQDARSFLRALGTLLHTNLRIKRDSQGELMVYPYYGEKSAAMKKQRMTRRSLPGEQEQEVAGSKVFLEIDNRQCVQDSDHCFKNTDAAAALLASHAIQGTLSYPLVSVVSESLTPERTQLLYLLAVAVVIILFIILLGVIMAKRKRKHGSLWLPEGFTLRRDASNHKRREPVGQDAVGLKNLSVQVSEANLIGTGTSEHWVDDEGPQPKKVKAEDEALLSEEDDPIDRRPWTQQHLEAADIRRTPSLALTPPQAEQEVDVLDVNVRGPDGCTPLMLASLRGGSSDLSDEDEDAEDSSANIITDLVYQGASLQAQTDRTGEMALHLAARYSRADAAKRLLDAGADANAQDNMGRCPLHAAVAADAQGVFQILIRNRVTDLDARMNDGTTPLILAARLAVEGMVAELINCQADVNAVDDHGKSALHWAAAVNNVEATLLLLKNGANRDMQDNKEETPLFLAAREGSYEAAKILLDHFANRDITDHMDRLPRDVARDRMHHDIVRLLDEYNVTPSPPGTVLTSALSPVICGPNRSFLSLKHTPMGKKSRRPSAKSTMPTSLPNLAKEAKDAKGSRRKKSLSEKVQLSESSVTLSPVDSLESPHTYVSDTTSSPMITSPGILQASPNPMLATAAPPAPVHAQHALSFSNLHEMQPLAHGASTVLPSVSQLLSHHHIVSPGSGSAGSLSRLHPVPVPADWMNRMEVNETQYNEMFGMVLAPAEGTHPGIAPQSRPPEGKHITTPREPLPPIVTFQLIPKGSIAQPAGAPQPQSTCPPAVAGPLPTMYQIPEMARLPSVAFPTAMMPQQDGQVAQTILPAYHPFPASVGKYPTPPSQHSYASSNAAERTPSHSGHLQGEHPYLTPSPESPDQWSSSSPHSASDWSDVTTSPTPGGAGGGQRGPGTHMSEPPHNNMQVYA

In the case of `COc1ccc([Si](C)(C)[C@H]2[C@H](CCO)O[C@@]3(C(=O)N(Cc4cccc(N5C(=O)c6ccccc6Oc6ccccc65)c4)c4ccccc43)[C@@H]2C)cc1`, the composite z-score in experiment [1] is 0.115; in experiment [2], -0.672; in [3] it was -0.0645; in [4] it was 0.462; in experiment [5] it was 0.139; in experiment [6] it was 0.962. Moreover, the composite z-score in experiment [7] was 1.02; in experiment [9], -0.278; in [10] it was -0.132. In experiment [8], the z-score was -1.19 (inactive).
As for `COCCCN1C(=O)[C@@]2(c3ccc([N+](=O)[O-])cc3)CC(=O)N(CC34CC5CC(CC(C5)C3)C4)[C@@H]2c2ccc(CO)cc21`, the composite z-score in [1] was -0.145; in [2], -0.104; in [3] it was -0.0952; in experiment [4], 0.0256; in experiment [5], -0.345; in [6], 0.0024. For the same molecule, the composite z-score in [7] is 1.05; in experiment [9], -0.19; in experiment [10], 0.312. The z-score in [8] is -0.748 (inactive).
For the molecule `COC(=O)C1(Cc2ccccc2)C=C2C(=C(C)C(=O)C2C)CN1` (stereo not given), the composite z-score in experiment [1] is 0.601; in experiment [2], 0.158; in [3] it was -0.0032; in experiment [4] it was 0.137; in experiment [5], 1.01; in experiment [6] it was 0.643. Moreover, the composite z-score in experiment [7] was 0.635; in experiment [9] it was 0.66; in experiment [10], -0.199. Also, in experiment [8], the z-score was 0.0369 (inactive).
Turning to `CC(C)(C)N1CC=CC23O[C@@H]4/C=C\CCCOC(=O)C4[C@H]2C(=O)N(CCCCCO)[C@@H]3C1=O` (stereo not given in full), the composite z-score in experiment [1] was 1.26; in experiment [2], -0.406; in [3], -0.227; in experiment [4], -0.668; in [5] it was -0.545; in [6], -0.229. Besides, the values for the composite z-score in experiment [7], in experiment [9] and in experiment [10] were -0.448, -1.09 and 0.176, respectively. In addition, the z-score in [8] was -0.106 (inactive).
`COc1ccc([Si](C)(C)[C@H]2[C@H](CC(=O)N3Cc4ccccc4C[C@H]3CO)O[C@@]3(C(=O)N(C)c4c(Br)cc(C)cc43)[C@@H]2C)cc1`: the composite z-score is -0.0669 in experiment [1]; 0.403 in [2]; -0.119 in [3]; 0.333 in [4]; 0.363 in [5]; 1.05 in experiment [6]. The composite z-score in experiment [7] is 1.11; in experiment [9], 0.334; in experiment [10] it was -0.132. Moreover, the z-score in experiment [8] is -4.4 (inactive).
As to `N#Cc1ccc(C(O)C2C=CC3C(=O)NC(=O)C3N2Nc2ccc(Cl)cc2Cl)cc1` (stereo not given), the composite z-score in experiment [1] was -0.0161; in experiment [2], -0.0803; in experiment [3], -0.101; in experiment [4], 0.116; in experiment [5] it was 1.45; in experiment [6], 1.82. Also, the figures for the composite z-score in [7], in experiment [9] and in experiment [10] were 0.649, 0.119 and -0.146, respectively. The z-score in experiment [8] was 1.79 (inactive).
As for `COc1ccc([Si](C)(C)[C@H]2[C@H](CC(=O)N3Cc4ccccc4C[C@H]3CO)O[C@@]3(C(=O)N(C)c4ccccc43)[C@@H]2C)cc1`, the composite z-score in experiment [1] is 0.271; in [2] it was 1.09; in experiment [3], -0.081; in [4], 0.583; in [5] it was 0.647; in [6] it was 1.65. Further, the composite z-score in experiment [7] was determined as 1.36; in [9] it was 0.596; in experiment [10], 0.315. Further, the z-score in experiment [8] is -3.34 (inactive).
`CC(C)[Si](C#CCCc1ccccc1)(O[C@H](c1ccccc1)c1cn(Cc2ccccc2)nn1)C(C)C`: the composite z-score in experiment [1] is -0.454; in [2], -0.137; in experiment [3], -0.116; in experiment [4], 0.529; in experiment [5] it was 0.186; in [6], 0.215. The composite z-score in experiment [7] is 1.12; in experiment [9], 0.584; in [10], 0.0401. In experiment [8], the z-score was 0.0497 (inactive).
With `CC1CC/C=C\[C@H]2OC34C=CCN(Cn5nnc6ccccc65)C(=O)[C@H]3N(CCCCCCO)C(=O)[C@@H]4C2C(=O)O1` (stereo not given in full), the composite z-score in experiment [1] is 0.372; in [2], -1.11; in experiment [3], -0.176; in [4], -0.539; in [5], -0.964; in experiment [6], 2.14. Also, the composite z-score is 1.59 in [7], -0.541 in experiment [9] and -0.169 in [10]. For the same molecule, the z-score in experiment [8] was -0.863 (inactive).
On to `NC(=O)N1C(=O)C2C(C1=O)C1C=C(CCCO)C2C(C2CC2)N1Cc1sc2ccccc2c1Cl` (stereo not given), for which the composite z-score is -0.4 in [1]; 1.09 in experiment [2]; 0.0397 in [3]; 1.27 in [4]; 0.481 in experiment [5]; 1.45 in experiment [6]. Moreover, the composite z-score in experiment [7] is 1.21; in [9], 0.115; in experiment [10] it was -0.134. Moreover, in experiment [8], the z-score is 0.906 (inactive).
Consider `Cc1ccccc1C(O)C1C=CC2C(=O)N(c3ccccc3)C(=O)C2N1Nc1ccccc1` (stereo not given), for which the composite z-score in experiment [1] was 0.457; in experiment [2], 0.573; in experiment [3], 0.133; in experiment [4], 1.15; in experiment [5], 1.61; in [6], 2.18. Moreover, the composite z-score was determined as 1.31 in [7], 1.06 in [9] and 0.0741 in experiment [10]. Further, the z-score in experiment [8] was -1.78 (inactive).
